This passage reports Potency results from PubChem BioAssay (Tox21).

“And” between values parts separate entries of the source, which are not always exact repeats. Equal entries are not always repeated. Results filed as inconclusive are left out. Where a call stands in place of a potency, no number is given. More than one record can exist for a structure, and the calls need not agree. The source made the active and inactive calls. Unless noted, calls follow the shape of the dose curve; as a rule, active = well fitted activation curve with a large enough effect in the repeat runs; inconclusive = weak or mixed curves; inactive = no such curve, though single readings can be large or run the other way.
Potency is read from the fitted curve at half-maximal effect.

The first test can be described thus: qHTS assay for small molecules that induce genotoxicity in human embryonic kidney cells expressing luciferase-tagged ATAD5 (AID 651632). Also: nearly all actives have a fitted effect of over 15% in size. Particulars: HEK293T ATAD5-luciferase induction, 16 h; series mostly up to 83.3 µM. The method, boiled down:
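ATAD5-luc HEK293T, 2,000 cells/well; cpd or DMSO pin-transferred; 16 hr, 37C/5% CO2; Amplite 30 min RT; luminescence.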
For orientation: Quantitative high-throughput screening tests each substance at several concentrations.
In the case of `C[C@@H](NCCCc1cccc(C(F)(F)F)c1)c1cccc2ccccc12`, the Potency entry was “inactive”.

Turning to `CSc1ccc(/C=C2/C(C)=C(CC(=O)O)c3cc(F)ccc32)cc1`, the Potency result was “inactive”. On the same count and under the same terms, then `CN(C)C(=O)C1(N2CCCCC2)CCN(CC[C@@]2(c3ccc(Cl)c(Cl)c3)CN(C(=O)c3ccccc3)CCO2)CC1`, with “inactive”.

On to `Nc1ccc(N)c2ccccc12`, for which the Potency result is “inactive”.

Take `CCOC(=O)O[C@]1(C(=O)OCCl)CC[C@H]2[C@@H]3CCC4=CC(=O)C=C[C@]4(C)[C@H]3[C@@H](O)C[C@@]21C`: the Potency result was “inactive”. On to `CCCCCCCC/C=C\CCCCCCCCOCCO`, for which the Potency entry was “inactive”.

As to `CCCCCCCCCOC(=O)c1ccc(O)cc1`, the Potency result is “inactive”. Still for that read-out and setting: the figure for `CCCCCCOC(=O)c1ccc(O)cc1` is 21.7 µM (active) and 19.3 µM (active); for `NC(=NCCCCCCN=C(N)/N=C(\N)Nc1ccc(Cl)cc1)/N=C(\N)Nc1ccc(Cl)cc1` it is “inactive”; for `CC(C)C(C)(C)C(C)(C)C(C)(C)S` it is “inactive”. As for `Oc1ccc(C2(c3ccc(O)cc3)CC3CC2C2CCCC32)cc1` (stereo unspecified), the Potency result was “inactive”. Take `Cc1onc(-c2c(Cl)cccc2Cl)c1C(=O)N[C@@H]1C(=O)N2[C@@H]1SC(C)(C)[C@@H]2C(=O)O`: the Potency entry was “inactive”. Consider `NNc1nc(-c2ccc(N)cc2)cs1`, for which the Potency result was “inactive”. On to `CC/C(=C(\c1ccc(O)cc1)c1ccc(OCCN(C)C)cc1)c1ccccc1`, for which the Potency result was “inactive”. As for `CCOc1nc2cccc(C(=O)OC(C)OC(=O)OC3CCCCC3)c2n1Cc1ccc(-c2ccccc2-c2nn[nH]n2)cc1` (stereo unspecified), the Potency result is “inactive”.

`CCC(C)Nc1ccc(NC(C)CC)cc1` (stereo unspecified): the Potency result was “inactive”. Regarding `CC1(C)CCC(C)(C)c2cc(C(=O)Nc3ccc(C(=O)O)cc3)ccc21`, the Potency entry was “inactive”. In the case of `CCCCCCC[N+](CC)(CC)CCCCc1ccc(Cl)cc1`, the Potency entry is “inactive”.

Consider `Fc1ccc([C@@H]2CCNC[C@H]2COc2ccc3c(c2)OCO3)cc1`, for which the Potency entry was “inactive”.

Take `CCCCC(CC)CN=C(N)NC(N)=NCCCCCCN=C(N)NC(N)=NCC(CC)CCCC` (stereo unspecified): the Potency result is “inactive”. With `Cc1cc(CCN2CCN(c3nsc4ccccc34)CC2)cc2c1NC(=O)CC2(C)C`, the Potency result is “inactive”. Still for that read-out and setting: then `CCCCCCCCCCCCc1ccc(O)cc1`, with “inactive”; and `O=C(Nc1cccc([N+](=O)[O-])c1)c1cc2ccccc2cc1O`, with “inactive”; and `Fc1ccc(C(c2ccc(F)cc2)N2CCN(C/C=C/c3ccccc3)CC2)cc1`, with “inactive”. As for `CCCC(c1cc(C(C)(C)C)c(O)cc1C)c1cc(C(C)(C)C)c(O)cc1C`, the Potency result is “inactive”. `Clc1ccccc1C(c1ccccc1)(c1ccccc1)n1ccnc1`: the Potency result is “inactive”.

Regarding `O=C(Oc1cccc2cccnc12)c1ccccc1`, the Potency result is “inactive”.

As to `O=C1CCCCCN1SSN1CCCCCC1=O`, the Potency result was “inactive”. Same read-out and setting: then `Cc1ccc(O)c(C(C)(C)C)c1`, with “inactive”; and `CCCCCCCCNC(C)C(O)c1ccc(SC(C)C)cc1` (stereo unspecified), with “inactive”. Regarding `CCCCCCCC/C=C/CCCCCCCC1=NCCN1CCO`, the Potency entry is “inactive”. `Oc1ccc2cc(SSc3ccc4cc(O)ccc4c3)ccc2c1`: the Potency result is “inactive”. Regarding `Cc1c(C)c2c(c(C)c1OC(=O)CCC(=O)O)CC[C@@](C)(CCC[C@H](C)CCC[C@H](C)CCCC(C)C)O2`, the Potency result was “inactive”.

Take `O=C1c2c(O)ccc(Nc3ccc(CCO)cc3)c2C(=O)c2c([N+](=O)[O-])ccc(O)c21`: the Potency entry is “inactive”. On the same count and under the same terms, the entry for `c1cc(C(c2ccc(OCC3CO3)cc2)c2ccc(OCC3CO3)cc2)ccc1OCC1CO1` (stereo unspecified) is “inactive”. Regarding `O=C(c1ccc(F)cc1)C1CCN(CCn2c(=O)[nH]c3ccccc3c2=O)CC1`, the Potency entry is “inactive”. As to `Cc1cccc(CN2CCN(C(c3ccccc3)c3ccc(Cl)cc3)CC2)c1` (stereo unspecified), the Potency result was “inactive”. Turning to `CCCN(CCC)c1c([N+](=O)[O-])cc(C(F)(F)F)c(N)c1[N+](=O)[O-]`, the Potency entry was “inactive”. For `OCCN1CCN(CC/C=C2/c3ccccc3Sc3ccc(C(F)(F)F)cc32)CC1`, the Potency result was “inactive”.

A short description of another test: qHTS assay for small molecule agonists of the p53 signaling pathway - cell viability (AID 651633; calls by dose curve; also: nearly all actives have a fitted effect of over 30% in size). Particulars: p53RE-bla HCT-116 viability, ATP luminescence, 16 h; series mostly up to 83.3 µM. The method, boiled down: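 p53RE-bla cells, seeded at 4,000 per well and rested 5 h at 37 C/5% CO2, received compounds in DMSO for 16 h at 37 C. CellTiter-Glo was then added, and luminescence was read after 30 min at room temperature to gauge cytotoxicity.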
Turning to `C[C@@H](NCCCc1cccc(C(F)(F)F)c1)c1cccc2ccccc12`, the Potency is 18.8 µM (active).

Regarding `CSc1ccc(/C=C2/C(C)=C(CC(=O)O)c3cc(F)ccc32)cc1`, the Potency is 26.6 µM (active). Regarding `CN(C)C(=O)C1(N2CCCCC2)CCN(CC[C@@]2(c3ccc(Cl)c(Cl)c3)CN(C(=O)c3ccccc3)CCO2)CC1`, the Potency was 64.1 µM (active).

Consider `Nc1ccc(N)c2ccccc12`, for which the Potency is 15.3 µM (active). Regarding `CCOC(=O)O[C@]1(C(=O)OCCl)CC[C@H]2[C@@H]3CCC4=CC(=O)C=C[C@]4(C)[C@H]3[C@@H](O)C[C@@]21C`, the Potency entry is “inactive”. Consider `CCCCCCCC/C=C\CCCCCCCCOCCO`, for which the Potency is 31.6 µM (active). Take `CCCCCCCCCOC(=O)c1ccc(O)cc1`: the Potency is 60.3 µM (active). Turning to `CCCCCCOC(=O)c1ccc(O)cc1`, the Potency result is “inactive”. Same read-out and setting: then `NC(=NCCCCCCN=C(N)/N=C(\N)Nc1ccc(Cl)cc1)/N=C(\N)Nc1ccc(Cl)cc1`, with 38.2 µM (active) [middle of 4 runs]; and `CC(C)C(C)(C)C(C)(C)C(C)(C)S`, with “inactive”. The same measure, in the same setting: then `Oc1ccc(C2(c3ccc(O)cc3)CC3CC2C2CCCC32)cc1` (stereo unspecified), with 58.7 µM (active). `Cc1onc(-c2c(Cl)cccc2Cl)c1C(=O)N[C@@H]1C(=O)N2[C@@H]1SC(C)(C)[C@@H]2C(=O)O`: the Potency entry is “inactive”. As for `NNc1nc(-c2ccc(N)cc2)cs1`, the Potency result was “inactive”. As for `CCOc1nc2cccc(C(=O)OC(C)OC(=O)OC3CCCCC3)c2n1Cc1ccc(-c2ccccc2-c2nn[nH]n2)cc1` (stereo unspecified), the Potency was 12.2 µM (active). Take `CCC(C)Nc1ccc(NC(C)CC)cc1` (stereo unspecified): the Potency is 14 µM (active). Regarding `CC1(C)CCC(C)(C)c2cc(C(=O)Nc3ccc(C(=O)O)cc3)ccc21`, the Potency was 61.1 µM (active). On the same count and under the same terms, the entry for `CCCCCCC[N+](CC)(CC)CCCCc1ccc(Cl)cc1` is “inactive”. Turning to `Fc1ccc([C@@H]2CCNC[C@H]2COc2ccc3c(c2)OCO3)cc1`, the Potency was 33.5 µM (active).

Consider `CCCCC(CC)CN=C(N)NC(N)=NCCCCCCN=C(N)NC(N)=NCC(CC)CCCC` (stereo unspecified), for which the Potency is 26.6 µM (active). On the same count and under the same terms, the figure for `Cc1cc(CCN2CCN(c3nsc4ccccc34)CC2)cc2c1NC(=O)CC2(C)C` is 43.3 µM (active); for `CCCCCCCCCCCCc1ccc(O)cc1` it is 24.3 µM (active); for `O=C(Nc1cccc([N+](=O)[O-])c1)c1cc2ccccc2cc1O` it is 3.86 µM (active). Take `Fc1ccc(C(c2ccc(F)cc2)N2CCN(C/C=C/c3ccccc3)CC2)cc1`: the Potency is 3.76 µM (active). Still for that read-out and setting: the figure for `CCCC(c1cc(C(C)(C)C)c(O)cc1C)c1cc(C(C)(C)C)c(O)cc1C` is 17.4 µM (active); for `Clc1ccccc1C(c1ccccc1)(c1ccccc1)n1ccnc1` it is 19.3 µM (active). As to `O=C(Oc1cccc2cccnc12)c1ccccc1`, the Potency entry is “inactive”.

For `O=C1CCCCCN1SSN1CCCCCC1=O`, the Potency result was “inactive”.

Take `Cc1ccc(O)c(C(C)(C)C)c1`: the Potency is 54.4 µM (active) and inactive. For the compound `CCCCCCCCNC(C)C(O)c1ccc(SC(C)C)cc1` (stereo unspecified), the Potency was 10.6 µM (active). Take `CCCCCCCC/C=C/CCCCCCCC1=NCCN1CCO`: the Potency was 43.3 µM (active).

`Oc1ccc2cc(SSc3ccc4cc(O)ccc4c3)ccc2c1`: the Potency result was “inactive”. For `Cc1c(C)c2c(c(C)c1OC(=O)CCC(=O)O)CC[C@@](C)(CCC[C@H](C)CCC[C@H](C)CCCC(C)C)O2`, the Potency result was “inactive”. Consider `O=C1c2c(O)ccc(Nc3ccc(CCO)cc3)c2C(=O)c2c([N+](=O)[O-])ccc(O)c21`, for which the Potency result is “inactive”. Regarding `c1cc(C(c2ccc(OCC3CO3)cc2)c2ccc(OCC3CO3)cc2)ccc1OCC1CO1` (stereo unspecified), the Potency entry is “inactive”. On to `O=C(c1ccc(F)cc1)C1CCN(CCn2c(=O)[nH]c3ccccc3c2=O)CC1`, for which the Potency entry was “inactive”. As for `CCCN(CCC)c1c([N+](=O)[O-])cc(C(F)(F)F)c(N)c1[N+](=O)[O-]`, the Potency is 30.5 µM (active). Regarding `OCCN1CCN(CC/C=C2/c3ccccc3Sc3ccc(C(F)(F)F)cc32)CC1`, the Potency was 29.8 µM (active).
